In the library only some 12% were active in any assay of this set; here they are far more common.
PLK1 PBD inh = blocks phosphopeptide binding to human PLK1 polo-box domain | P53350 | Plk1 PBD binding of FITC phosphopeptide, fluorescence polarization | Potency, µM, for inactives: max response, negative = inhibition, usual class: inhibitors | 2.8% of 360,000 active | AID 720504; also: potency is read from the fitted curve at half-maximal effect; series mostly up to about 57 µM; % is scaled to controls: 0 for no effect and ±100 for the full control effect; nearly all actives have a fitted effect of over 65% in size
HP1b binding inh = HP1-beta chromodomain-methylated histone interaction inhibition. P83916. AlphaScreen HP1-beta / biotin-H3K9me3 peptide binding. Potency, µM (doses to about 114 µM), inactives show at the highest dose activity change, negative = inhibition, most hits filed as inhibitors. 0.56% of 390,000 active; also: potency is read from the fitted curve at half-maximal effect; nearly all actives have a fitted effect of over 70% in size
Target sequence (P83916 whole entry, looked up): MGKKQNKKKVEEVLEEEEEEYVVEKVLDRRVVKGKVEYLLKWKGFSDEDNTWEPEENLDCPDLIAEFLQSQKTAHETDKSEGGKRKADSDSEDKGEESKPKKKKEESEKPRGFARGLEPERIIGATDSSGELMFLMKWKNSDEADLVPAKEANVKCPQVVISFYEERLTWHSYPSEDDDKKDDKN
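AlphaScreen: HP1-beta (50 nM) preformed 30 min with biotin-H3(1-18)K9me3 peptide (50 nM) in PBS pH 7.4, 0.01% Tween-20. Compound added for 30 min at RT, then streptavidin donor/nickel chelate acceptor beads (10 ug/mL) for 30 min.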
PI5P4K alpha inh = blocks human PI5P4K alpha kinase activity; max response, %; PI5P4Kalpha enzyme, ADP-Glo luminescence, 60 min; active compounds read low; AID 652105; 1.2% of 330,000 active; P48426; active = max response of -50% or lower; inconclusive = between -30% and -50%; inactive = -30% or higher; also: value at the top dose of about 77 µM; % is scaled to controls: 0 for no effect and ±100 for the full control effect
Target sequence (P48426 whole entry, looked up): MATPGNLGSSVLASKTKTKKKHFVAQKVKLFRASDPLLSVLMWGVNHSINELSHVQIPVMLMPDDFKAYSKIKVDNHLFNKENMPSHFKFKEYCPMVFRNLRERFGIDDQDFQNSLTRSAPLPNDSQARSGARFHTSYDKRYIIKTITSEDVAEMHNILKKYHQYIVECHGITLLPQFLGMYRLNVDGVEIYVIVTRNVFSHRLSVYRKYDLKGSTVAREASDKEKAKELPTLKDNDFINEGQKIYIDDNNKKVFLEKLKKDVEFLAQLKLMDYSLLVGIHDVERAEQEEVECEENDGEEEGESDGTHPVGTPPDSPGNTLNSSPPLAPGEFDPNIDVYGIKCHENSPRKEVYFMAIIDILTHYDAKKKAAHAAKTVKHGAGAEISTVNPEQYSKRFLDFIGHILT
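Compounds were pin-transferred onto PI5P4Kalpha and substrate in HEPES pH 7.4 buffer with EGTA, CHAPS and 5% DMSO. ATP (5 microM final) started the reaction, which ran 60 minutes at room temperature before ADP-Glo detection.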
BAZ2B inh = blocks human BAZ2B. Q9UIF8. AlphaScreen BAZ2B-H3K14Ac peptide displacement. Potency, µM (series often up to 114 µM), for the others: top-dose activity change, negative = inhibition, actives largely listed as inhibitors. 4.4% of 360,000 active. AID 504333; also: potency is read from the fitted curve at half-maximal effect; % is scaled to controls: 0 for no effect and ±100 for the full control effect; nearly all actives have a fitted effect of over 60% in size
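AlphaScreen displacement of biotin-H3(5-23)K14Ac peptide (50 nM final) from BAZ2B (50 nM final) in PBS pH 7.4, 0.01% Tween-20; complex preformed 30 min RT, then compounds (top 110 uM) 30 min RT, beads 20 min dark.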
G9a block = inhibitors of human histone lysine methyltransferase G9a; G9a H3K9 monomethylation, AlphaScreen, 2 h; 8.8% of 350,000 active; Potency, µM (doses to about 102 µM), inactives show top-dose activity, negative = inhibition, hits mostly inhibitors; also: potency is read from the fitted curve at half-maximal effect; % is scaled to controls: 0 for no effect and ±100 for the full control effect; nearly all actives have a fitted effect of over 75% in size
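G9a (20 nM) was preincubated 15 min with compound, then reacted 2 h at room temperature with 500 nM biotin-H3K9 peptide and 20 µM SAM. Monomethyl-H3K9 detected by AlphaScreen using anti-H3K9me1 antibody.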
JMJD2A Tudor = blocks the human JMJD2A Tudor domain; O75164; AlphaScreen JMJD2A-Tudor / H3K4me3 peptide binding; Potency, µM (highest dose often 114 µM), without a hit: top-dose activity change, negative = inhibition, most hits filed as inhibitors; 4.4% of 390,000 active; AID 504339; also: potency is read from the fitted curve at half-maximal effect; % is scaled to controls: 0 for no effect and ±100 for the full control effect; nearly all actives have a fitted effect of over 50% in size
Numbers without * were called inactive; ? = inconclusive; / = no result given; [ ] = remark or other dose. Unless noted, calls follow the shape of the dose curve; as a rule, active = well fitted curve in the direction sought with a large enough effect; inconclusive = small, poorly fitted or top-dose-only effect, or another doubt; inactive = no such curve, though single readings can be large; an effect the other way counts as inactive or inconclusive.

SMILES	PLK1 PBD inh	HP1b binding inh	PI5P4K alpha inh	BAZ2B inh	G9a block	JMJD2A Tudor
COc1ccc2nc(N3C(=O)C(O)=C(C(=O)c4ccco4)C3c3ccccc3OC)sc2c1 (configuration not stated)	?	30%	-5	?	35µM*	-2%
CCOC(=O)c1c(N)sc2c1CCS(=O)(=O)C2	27µM*	?	-14	-4%	8.9µM*	?
O=C(c1ccc(F)cc1)N1c2nc(-c3ccco3)nn2C2(CCCCC2)[C@@H]2CCCC[C@@H]21	/	8%	/	?	?	-14%
COC(=O)C1Sc2[nH]c(=O)sc2C(c2ccc(Cl)cc2)C1C(=O)OC (configuration not stated)	?	-1%	1	?	?	?
CCN(CC)S(=O)(=O)c1ccc(C(=O)NCc2ccc3[nH]c4c(c3c2)CCCC4)cc1	-4%	-3%	10	?	?	-28%
C=CCn1c(SCC(=O)NC2CCCC2)nc2scc(-c3ccco3)c2c1=O	-29%	12%	-83*	?	?	-36%
CC1(C)Cc2c(sc3[nH]c(=S)n(Cc4ccco4)c(=O)c23)CO1	?	-8%	/	-3%	50µM*	?
COc1cc(OC)c(C(=O)CCC(=O)O)cc1OC	-9%	30%	-6	10%	11%[59 µM]	-2%
Nc1cccc2c1C(=O)N(C(=O)c1cccc(S(=O)(=O)N3CCCC3)c1)C2=O	4.2µM*	69%	-22	2%	?	-8%
Cc1oc(C(C)(C)C)cc1C(=O)Nc1cccc(/C=C\C(=O)O)c1	-10%	14%	5	?	-20%[59 µM]	-27%
CC(C)Cc1cc(C(=O)O)n[nH]1	-3%	1%	-1	50µM*	-49%[12.7 µM]	25µM*
CC1CCCCC1NC(=O)CSc1nncs1 (configuration not stated)	-3%	71%	0	5%	17%	0%
Cc1ccccc1N=Nc1ccc(N=Nc2c(O)ccc3ccccc23)c(C)c1	/	/	/	/	1.3µM*	/
CCCc1cc(-c2ccc(O)c(OCC)c2)c(C#N)c(N)n1	-7%	10%	-4	-4%	5%[12.7 µM]	-17%
CCCCN(C)CCCNC(=O)c1ccc(N2CCCC2=O)cc1	-1%	30%	5	-2%	31%[0.501 µM]	15%
Cc1ccc(S(=O)(=O)NN=C2CCc3ccccc32)cc1	-17%	/	0	/	/	/
O=C(NCc1ccccc1)c1ccc2c(c1)S(=O)(=O)c1cc(Cl)ccc1C2=O	0%	-11%	10	-36%	-10%[2.33 µM]	?
CSc1ccc(S(=O)(=O)Nc2ccc(OCC(=O)N3CCOCC3)cc2)cc1	?	24%	-2	2%	11µM*	-9%
CN1CCc2c(sc3c2C(=O)NC(c2ccccc2)N3)C1 (configuration not stated)	-16%	0%	-10	-1%	40µM*	-22%
Cc1ccc(-c2c3c(nc4sc(C(N)=O)c(N)c24)CCCC3)o1	?	13%	2	?	45µM*	-18%[57.1 µM]
COc1cc(C2C(C(=O)c3ccco3)=C(O)C(=O)N2CC2CCCO2)ccc1O (configuration not stated)	6%	11%	8	?	50µM*	?
Cc1sc(-c2cccnc2)nc1OC(=O)C1CC1	?	26%	6	-24%	20µM*	-2%
Cc1nc2cnc(N(C)C)nc2n(CCC#N)c1=O	/	/	/	/	5%[0.501 µM]	/
COc1ccc2cc(/C=N/O)c(Cl)nc2c1	-9%	15%	-11	2%	17%	-13%
O=C(C1=NN[C@@H]2C(=O)N(c3cccc(F)c3)C(=O)[C@H]12)c1cnccn1	4%	36%	3	45µM*	20µM*	18µM*
SMILES	PLK1 PBD inh	HP1b binding inh	PI5P4K alpha inh	BAZ2B inh	G9a block	JMJD2A Tudor
CCNC(=O)CCSc1nnc(-c2ccc(O)cc2)o1	/	-3%	/	1%	13µM*	0%
COC(=O)C1=C(C(=O)OC)C(c2cc(Cl)ccc2O)c2sc(=O)[nH]c2S1 (configuration not stated)	9.5µM*	-24%	/	?	7.9µM*	?
O=C(NCCCn1ccnc1)c1nn2c(C(F)(F)F)cc(-c3ccc(Br)cc3)nc2c1Cl	-14%	?	2	50µM*	50µM*	45µM*
CC(=O)c1ccc(NC(=O)c2sc3nc(C)c(C)c(C)c3c2N)cc1	0%	27%	3	-1%	/	-17%
Nc1c(Cl)ncnc1N/N=C/c1ccc2ccccc2n1	-9%	-36%	-10	13µM*	?	89µM*
CN(C)S(=O)(=O)c1ccc(C(=O)NCc2ccco2)cc1	-3%	20%	3	-11%	-11%	-1%
CCCCN(C/C=C/c1ccccc1OC)Cc1ccccc1	-1%	?	5	?	18µM*	1.3µM*
Fc1ccc(-c2csc(=Nc3cccc(C(F)(F)F)c3)n2Cc2ccc3c(c2)OCO3)cc1	/	-7%	/	?	?	-33%
COc1cccc(-c2nc(-c3ccccc3)c(-c3ccccc3)[nH]2)c1OCC(=O)O	?	?	-8	?	-18%[59 µM]	-31%
COc1cc(C(=O)COC(=O)c2cnc(C)cn2)ccc1OC(F)F	0%	47%	3	?	7%	-16%
COc1ccc([C@@H]2[C@@H]3C(=O)N(C(C)(C)C)C(=O)[C@@H]3[C@]3(CC(C)C)C(=O)N(c4cccc(Br)c4)C(=O)N23)cc1	-12%	35%	6	-1%	/	-17%
CCOC(=O)c1ccc(Nc2nc3nonc3nc2Nc2cccc(C)c2C)cc1	/	-1%	/	22µM*	-50%[59 µM]	?
COc1ccccc1S(=O)(=O)N(C)C[C@H]1Oc2ncc(Br)cc2C(=O)N([C@H](C)CO)C[C@H]1C	-6%	/	4	/	/	/
O=c1cnnc(N/N=C/C2CC=CCC2)[nH]1 (configuration not stated)	3%	40%	0	8.9µM*	56%	32µM*
CCOC(=O)C1(c2ccccc2)CCCNC1=O (configuration not stated)	-10%	/	1	/	/	/
COc1ccc(-c2csc(Nc3ccccc3)[n+]2Cc2ccccc2)cc1	-2%	?	-3	/	16µM*	-3%
COc1ccc(Nc2ccc(S(=O)(=O)N3CCCCC3)cc2[N+](=O)[O-])cc1Cl	-4%	?	7	8.9µM*	7.1µM*	5.6µM*
c1ccc(SC23CCCCN(CCC2)C32OCCO2)cc1 (configuration not stated)	-2%	/	14	/	/	/
CC(C)(C)CN1CCNC(=O)C1CC(=O)NCCc1cnn(-c2ccccc2)c1 (configuration not stated)	-12%	29%	5	-11%	8%[0.501 µM]	-20%
C=C(CN(C)C)C(=O)c1cc(OC)c(OC)cc1OC	17µM*	?	3	/	/	79µM*
CCCN1C(=O)/C(=C/c2ccc3c(c2)OCO3)NC1=S	-15%	35%	-1	-28%	9%[59 µM]	-23%
Cn1c(=NC(=O)c2ccc(S(=O)(=O)N3CCCC3)cc2)sc2cc(F)ccc21	/	44%	/	3%	21%[59 µM]	-3%
COc1ccc(C/C(C)=N/NC(=S)Nc2ccc(Cl)cc2)cc1	-15%	11%	1	-34%	7.1µM*	-18%

High-throughput results (PubChem)
